This note sets out measurements from PubChem BioAssay AID708 (SRMLSC, 2007).

Screen size: about 65,000 compounds; fewer than 10 were called active. The list is a sample of the results. Unmarked numbers belong to inactive results.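 The calls were made as follows: active = at 10 µM dose, initial 340 nm absorbance at least 2 fold that of control wells; inactive = change under 2 fold.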

This assay is described as follows: compound light absorbance at 340 nm, profiling panel, artefact control, biochemical, MLSMR library, data from PS, PMK, MK assays (AID 708).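 Also: initial absorbance extrapolated from kinetic A340 decline of NADH oxidation.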 The conditions noted are these: compound absorbance at 340 nm, fold over control; at 10 µM; hits give high values.
For the compound `N#Cc1c(N)n(CCOC(=O)c2ccc(Cl)cc2)c2nc3ccccc3nc12`, the fold change was 1.01. To `CCc1cc(=O)oc2cc(C)cc(OC(C)C(=O)O)c12` (stereo not drawn) belongs 1.04; to `O=c1[nH]nc(CSCc2ccccc2Cl)[nH]1`, 1.04; to `Cn1c(=O)n(C)c2cc(CNc3ccc(N4CCOCC4)c(C(=O)O)c3)ccc21`, 1. For the compound `O=C(Cn1c(=O)sc2ccccc21)Nc1ccc2c(c1)OCCO2`, the fold change is 1.01. As for `Cc1ccc(S(=O)(=O)NCc2cn3ccsc3n2)c(C)c1`, the figure is 0.97; as for `CCOc1ccc(OCC)c(NC(=O)C(NS(=O)(=O)c2ccc3c(c2)oc(=O)n3C)C(C)C)c1` (stereo not drawn), 0.97. To `COCC(C)N=CC1=C(O)CC(C)(C)CC1=O` (stereo not drawn) belongs 0.95; to `NC(=O)CSc1c[nH]c2ccccc12`, 1.01. To `COc1ccc(NC(C)=O)cc1NC(=O)CN1CCN(c2ccccn2)CC1` belongs 0.97; to `CCN1CCN(c2ncnc3c2oc2nc(C)c4c(c23)CC(C)(C)OC4)CC1`, 0.99. In the case of `COc1ccc2nc(NC(=O)c3ccc(Br)s3)sc2c1`, the fold change is 1.1. To `CCOC(=O)c1c(N)c(C#N)nn1-c1ccccc1C(=O)OC` belongs 1.

For the compound `Cc1nnc(SCc2cc(=O)[nH]c(N3CCN(Cc4ccccc4)CC3)n2)s1`, the fold change was 1.01.

With `O=C(Nc1ccccc1)c1cccnc1Nc1ccccc1`, the fold change is 1.1. To `CCN(Cc1nc2ccccc2c(=O)[nH]1)Cc1cc(=O)oc2cc(C)c(C)cc12` belongs 1.01. To `CC(C)C(=O)Nc1c(C(=O)c2ccc(F)cc2)oc2ccccc12` belongs 1.11; to `Cc1ccc(S(=O)(=O)NCC(=O)N(CC(=O)NC2CCCCC2)Cc2ccco2)cc1`, 0.98. For the compound `Cc1ccc(C)c(N2CCN(S(=O)(=O)c3ccc4c(c3)oc(=O)n4C)CC2)c1`, the fold change is 0.98.

Consider `C=CCNc1ncnc2ccc(Br)cc12`, for which the fold change is 1.1. Take `O=C(CSc1nnc(-c2cccs2)n1Cc1ccco1)c1ccc2c(c1)OCO2`: the fold change was 1.08. As for `CC(C)(C)NC(=O)Cn1nnc(-c2ccccc2Cl)n1`, the figure is 1.03; as for `ON=C1/C(=N\O)CC2(C/C1=N/O)OCCO2`, 0.99.

As to `COC(=O)CNC(=O)c1ccc2c(c1)S(=O)(=O)c1ccccc1C2=O`, the fold change is 1.02. Take `CCOC(=O)c1oc2ccccc2c1NC(=O)c1cccs1`: the fold change was 1.02. As for `CC(C)Oc1ccc(C2NC(=O)NC2=O)cc1` (stereo not drawn), the figure is 1; as for `O=C(CS(=O)(=O)Cc1ccccc1)Nc1cccnc1`, 1.08. To `CCOC(=O)c1c(NC(=O)CCC(=O)NCc2ccco2)sc2c1CCCC2` belongs 1.03.
